Reference: PubChem BioAssay (NCI)
About 83,000 compounds went through this panel and 20% of them were active in at least one assay; those are over-represented in the sample as a whole.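 Single-concentration screen, 48 h exposure, 96-well plates. Endpoint: percent growth. Below 10 = active.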 Values without a mark were called inactive. Active and inactive are the calls of the source.

Key:
Test in all cases: NCI-60 one-dose screen, 48 h (100 = growth as untreated, 0 = no growth, -100 = all killed)
[1] = tested on: DU-145 prostate; conditions: 10 µM unless noted
[2] = tested on: K-562 leukemia; conditions: 10 µM unless noted
[3] = tested on: MALME-3M melanoma; conditions: 10 µM unless noted
[4] = tested on: MDA-MB-231 breast; conditions: 10 µM unless noted
[5] = tested on: RXF 393 renal; conditions: 10 µM unless noted
[6] = tested on: SF-268 CNS; conditions: 10 µM unless noted
[7] = tested on: SF-295 CNS; conditions: 10 µM unless noted
[8] = tested on: SF-539 CNS; conditions: 10 µM unless noted
[9] = tested on: UACC-257 melanoma; conditions: 10 µM
[10] = tested on: HCT-15 colon; conditions: 10 µM unless noted
[11] = tested on: HT29 colon; conditions: 10 µM unless noted
[12] = tested on: SNB-75 CNS; conditions: 10 µM unless noted
[13] = tested on: SNB-19 CNS; conditions: 10 µM unless noted
[14] = tested on: U251 CNS; conditions: 10 µM unless noted
[15] = tested on: PC-3 prostate; conditions: 10 µM unless noted
[16] = tested on: SK-MEL-5 melanoma; conditions: 10 µM unless noted
[17] = tested on: UACC-62 melanoma; conditions: 10 µM unless noted
[18] = tested on: LOX IMVI melanoma; conditions: 10 µM unless noted
[19] = tested on: SK-MEL-28 melanoma; conditions: 10 µM unless noted
[20] = tested on: M14 melanoma; conditions: 10 µM unless noted

Compound	growth [1]	growth [2]	growth [3]	growth [4]	growth [5]	growth [6]	growth [7]	growth [8]	growth [9]	growth [10]	growth [11]	growth [12]	growth [13]	growth [14]	growth [15]	growth [16]	growth [17]	growth [18]	growth [19]	growth [20]
CN1C(=O)N(C)C2Nn3c(s/c(=C\c4ccccn4)c3=O)=NC21 (stereo not given)	111%	108%	82.4%	99.5%	110%	103%	104%	101%	96%	99.9%	110%	105%	100%	105%	99.1%	102%	90.6%	99.6%	104%	–
COc1ccc(-c2nn(-c3ccccc3)cc2/C=C/C(=O)c2ccc(NC(=O)CCCCCCC(=O)NO)cc2)cc1	97.6%	84.6%	137%	99%	63.8%	108%	119%	105%	114%	80.5%	94.4%	96.6%	106%	106%	95.8%	101%	94.9%	90.4%	113%	–
Cc1ccc(NC(=O)c2ccc(CN3CCN(C)CC3)c(C(F)(F)F)c2)cc1Oc1ccc(-c2[nH]nc3ncnc(N)c23)cc1	95.3%	2.49% (active)	-12% (active)	67.5%	42.3%	88%	82.8%	60.2%	58.5%	28.8%	-8.89% (active)	93.3%	99.2%	-27.7% (active)	78.7%	73%	82.6%	-85.3% (active)	68.6%	–
NCCN1CCN(c2nc(-c3ccccc3)nc3nc(-c4ccccc4)oc23)CC1	-79% (active)	6.56% (active)	-68.8% (active)	-74.5% (active)	49.6%	-64.7% (active)	-83.6% (active)	-87.6% (active)	93.4%	-66.8% (active)	-52.8% (active)	-77.1% (active)	-19.7% (active)	-51.4% (active)	15%	78.7%	101%	-90.6% (active)	-85.4% (active)	–
Cc1[nH]nc2ccc(-c3nc4cnc(N5CCN(C)CC5)cn4c3Nc3ccc(F)cc3Br)cc12	51.8%	5.31% (active)	76.8%	8.94% (active)	63.3%	75.8%	66.3%	-54.9% (active)	78.8%	27.8%	4.1% (active)	82.7%	45.4%	14.4%	47.6%	75.4%	17.9%	-10.4% (active)	62.8%	–
COCCC[C@H]1O[C@@](O)([C@H](C)[C@@H]2CC(OC)C(O)/C=C(C)/C=C(C)/C=C(\C)C(OC3O[C@@H](C)[C@H](O)C(O)[C@@H]3O)C(C)/C=C(C)/C=C(OC)/C=C(\C)C(=O)O2)C(OC)C(O)[C@]1(C)O[C@H]1C[C@@H](O)[C@H](O[C@H]2C[C@](C)(O)[C@H](O)C(C)O2)C(C)O1 (stereo not given in full)	48.5%	21.2%	51.1%	84.1%	47.6%	73%	24.8%	79.2%	3.39% (active)	57.5%	67%	35.3%	38.8%	47%	27.8%	7.32% (active)	58.4%	76.4%	84.2%	–
O=C(O)c1ccc(-n2cc(CNc3ccc(Cl)cc3)c(-c3ccc(F)cc3)n2)cc1	103%	83.4%	92.9%	94.2%	94.9%	104%	87.6%	98.1%	101%	79.6%	112%	131%	96.5%	90.4%	89%	84.8%	77.4%	84.3%	95.6%	–
NS(=O)(=O)c1ccc(-n2cc(CC=O)nn2)cc1	107%	93.6%	108%	103%	99.5%	102%	98.6%	99%	102%	99.8%	101%	90.1%	102%	102%	100%	100%	95.7%	98.9%	114%	–
CC[C@H](C)[C@H]1NC(=O)[C@@H]([C@H](O)C(C)C)NC(=O)[C@@H](C)N(C)C(=O)[C@H](C)N(C)C(=O)[C@H](CC(C)C)NC(=O)[C@H](CC(C)C)N(C)C(=O)[C@H](C)N(C)C1=O	1.83% (active)	7.23% (active)	3.72% (active)	8.22% (active)	-17.8% (active)	4.57% (active)	-4.82% (active)	-12.6% (active)	–	1.74% (active)	3.09% (active)	11.2%	5.15% (active)	1.21% (active)	5.5% (active)	-12.4% (active)	-3.83% (active)	-1.35% (active)	-9.11% (active)	-18.2% (active)
Cn1c2ccccc2c2c3c(c4c5ccc(Br)cc5oc4c21)C(=O)N(O)C3=O	86.1%	61.7%	113%	94.5%	–	78.6%	53.4%	96.2%	94.2%	74.6%	86.6%	54.3%	69.5%	60.5%	65.8%	75.6%	49.2%	-88.8% (active)	105%	89.3%
Cc1ccc(-c2cc(-c3cccc4ccccc34)n3c(n2)nc2ccccc23)cc1	69.4%	51.1%	32.2%	73.1%	–	66.4%	40.9%	49.4%	75.1%	48%	73.4%	46.8%	53.5%	48.9%	60.3%	40.9%	43.5%	56.6%	77%	61.5%
CCCCCCCCCC[C@@H](C)[C@@H]1CC(=O)N[C@H]([C@@H](C)O)C(=O)N[C@@H](C)C(=O)N[C@H](C)C(=O)N[C@@H](CCC(N)=O)C(=O)N[C@H](Cc2ccc(O)cc2)C(=O)N[C@@H](C(C)CC)C(=O)O1 (stereo not given in full)	57.1%	40.6%	65.7%	96.6%	97.5%	84.8%	36.2%	60.5%	–	101%	68.3%	52.5%	51.9%	51.6%	39%	48.1%	92.4%	71.2%	82.5%	79.4%
O=C1c2c(c3c4cc(O)ccc4oc3c3[nH]c4ccccc4c23)C(=O)N1O	11.3%	14.4%	9.51% (active)	26%	–	17.4%	10.2%	-15% (active)	22.1%	15.2%	-64.6% (active)	-8.52% (active)	16.4%	-3.58% (active)	12.8%	-76.1% (active)	-53.6% (active)	-67.8% (active)	19.4%	-4.66% (active)
CC(=O)NC(C)(C)C(=O)N1CCC[C@H]1C(=O)NC(C)(C)C(=O)N[C@@H](C)C(=O)NC(C)(C)C(=O)N[C@@H](C)C(=O)N[C@@H](CCC(N)=O)C(=O)NC(C)(C)C(=O)N[C@H](C(=O)NC(C)(C)C(=O)NCC(=O)N[C@@H](CC(C)C)C(=O)NC(C)(C)C(=O)N1CCC[C@H]1C(=O)N[C@H](C(=O)NC(C)(C)C(=O)NC(C)(C)C(=O)N[C@@H](CCC(N)=O)C(=O)N[C@@H](CCC(N)=O)C(=O)N[C@H](CO)Cc1ccccc1)C(C)C)C(C)C	62.9% [4.25 µM]	42.8% [4.25 µM]	57.1% [4.25 µM]	77.7% [4.25 µM]	82.7% [4.25 µM]	64.3% [4.25 µM]	55.1% [4.25 µM]	62.2% [4.25 µM]	–	101% [4.25 µM]	71% [4.25 µM]	33.4% [4.25 µM]	52.5% [4.25 µM]	62.3% [4.25 µM]	28.3% [4.25 µM]	38.2% [4.25 µM]	95.8% [4.25 µM]	84.3% [4.25 µM]	65.3% [4.25 µM]	68.5% [4.25 µM]
Cc1nc(-c2cc3ccccc3c(N3CCN(C)CC3)n2)cs1	109%	91.5%	96.5%	90.3%	–	87.3%	93.1%	85.2%	101%	92.1%	96.4%	76.2%	90.1%	96.4%	86.8%	95.4%	90.8%	84.7%	107%	95.4%
